{"source": "PubChem BioAssay AID739", "about": "(SRMLSC, 2007)", "note": "In all, about 98,000 compounds went through this assay and about 880 (0.9%) were called active. No stated cut-off is given here; in the data, active means inhibition above about 30%; inactive means the rest. The list comes from a sample in which actives are over-represented; it also holds similar structures and randomly drawn compounds."}
{"experiment": "phenotypic screen on post-Golgi transport, primary screen (AID 739);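 further: yeast cells grown in 1536-well plates; yeast grown about 18 h at 30C before absorbance read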", "conditions": "post-Golgi transport phenotypic cell assay; at 10 µM; active compounds read high"}
{"smiles": "O=C(NCc1ccccc1)C1CCCN(S(=O)(=O)c2cccs2)C1", "note": "(stereo not given)", "inhibition": "0% (inactive)"}
{"smiles": "CCOc1cccc(C(=O)Nc2cnn(Cc3ccccc3)c2)c1", "inhibition": "7.09% (inactive)"}
{"smiles": "COc1ccc(C(CNC(=O)c2cccnc2SC)N2CCOCC2)cc1", "note": "(stereo not given)", "inhibition": "-3.85% (inactive)"}
{"smiles": "COc1ccc(C(=O)Nc2ncc3c(n2)-c2ccccc2CC3)cc1", "inhibition": "16.5% (inactive)"}
{"smiles": "COC(=O)C1CCN(CC(N)=O)CC1", "inhibition": "0% (inactive)"}
{"smiles": "COCCNC(=O)COc1ccc(C)c(C)c1", "inhibition": "4.17% (inactive)"}
{"smiles": "CC1CCN(CC(=O)c2c[nH]c3ccccc23)CC1", "inhibition": "0% (inactive)"}
{"smiles": "CCOc1ccc(-c2cn(S(=O)(=O)c3cccc4nsnc34)nc2N)cc1", "inhibition": "46.9% (active)"}
{"smiles": "O=C(CSc1ccc(/C=N/NC(=O)c2cccc(F)c2)o1)Nc1ccccc1", "inhibition": "-2.85% (inactive)"}
{"smiles": "O=C(COc1ccc(Br)cc1F)NC1CCN(Cc2ccccc2)CC1", "inhibition": "95.3% (active)"}
{"smiles": "Cc1nonc1NC(=O)c1ccccc1Br", "inhibition": "-12.3% (inactive)"}
{"smiles": "COc1ccc(NC(=O)/C(Cl)=C(/Cl)S(=O)Cc2ccc(C)cc2)cn1", "note": "(stereo not given)", "inhibition": "107% (active)"}
{"smiles": "CC(C)Cn1cnc2c1c(=O)n(CC(O)c1ccccc1)c(=O)n2CC(C)C", "note": "(stereo not given)", "inhibition": "2.02% (inactive)"}
{"smiles": "CSc1ncccc1C(=O)OCC(=O)N1CCOCC1", "inhibition": "31.5% (active)"}
{"smiles": "O=C(NC(Nc1nc2ccc([N+](=O)[O-])cc2s1)(C(F)(F)F)C(F)(F)F)c1ccccc1", "inhibition": "102% (active)"}
{"smiles": "COc1ccc(N2CCN(Cc3cc(=O)oc4ccc5ccccc5c34)CC2)cc1", "inhibition": "14.4% (inactive)"}
{"smiles": "OC(COc1cccc(OCC(O)CN2CCCC2)c1)CN1CCCC1", "note": "(stereo not given)", "inhibition": "-2.18% (inactive)"}
{"smiles": "COc1cccc(CNc2nc3nc4c(c(=O)n3[nH]2)CCC4)c1", "inhibition": "-5.47% (inactive)"}
{"smiles": "Cc1nc2ccccc2c(=O)n1CCCn1ccnc1", "inhibition": "2.21% (inactive)"}
{"smiles": "CC(C)c1ccc(NS(=O)(=O)c2cn(C)c(=O)n(C)c2=O)cc1", "inhibition": "76% (active)"}
{"smiles": "NC(=NC(=O)c1ccccc1)N1CCOCC1", "inhibition": "-0.16% (inactive)"}
{"smiles": "CCN1CCN(C(=O)c2cc3cc4ccc(OC)cc4nc3s2)CC1", "inhibition": "1.48% (inactive)"}
{"smiles": "COc1ccc2c(Cl)c(C(=O)NCc3ccco3)sc2c1", "inhibition": "-10.7% (inactive)"}
{"smiles": "COc1ccc(NC(=O)Nc2ccc3nc(C)c(C)nc3c2)cc1", "inhibition": "-7.69% (inactive)"}
{"smiles": "O=C1C=C(c2ccc(Cl)cc2)C(=O)N1Nc1ccccc1", "inhibition": "106% (active)"}
{"smiles": "COc1cc(Cl)c(S(=O)(=O)N2CCN(Cc3ccc4c(c3)OCO4)CC2)cc1Cl", "inhibition": "38.9% (active)"}
{"smiles": "COc1ccc2ccccc2c1CNCc1ccccn1", "inhibition": "0.33% (inactive)"}
{"smiles": "COc1cccc(-c2nc(S(=O)(=O)c3ccccc3)c(N3CCOCC3)o2)c1", "inhibition": "-8.86% (inactive)"}
{"smiles": "CCCC(=O)N(CCc1ccccc1)Cc1nc2ccccc2c(=O)[nH]1", "inhibition": "-6.28% (inactive)"}
{"smiles": "O=C1c2cccc3cc(Br)cc(c23)C(=O)N1Nc1ccccc1", "inhibition": "-2.04% (inactive)"}
{"smiles": "Cc1ccn2cc(-c3nonc3C)cc2c1", "inhibition": "37.3% (active)"}
{"smiles": "COc1ccc(C(=O)NC(=S)NNC(=O)CCc2ccccc2)cc1", "inhibition": "0.19% (inactive)"}
{"smiles": "O=C(OCc1cn(-c2ccc(Cl)c(Cl)c2)nn1)c1ccccc1Cl", "inhibition": "-1.94% (inactive)"}
{"smiles": "O=C(c1cccnc1NCc1ccccc1)N1CCOCC1", "inhibition": "-0.34% (inactive)"}
{"smiles": "Cc1ccc(S(=O)(=O)NCC(=O)N(CC(=O)NC(C)(C)C)Cc2cccs2)cc1", "inhibition": "-2.77% (inactive)"}
{"smiles": "COc1cccc(OCC(O)CN2CCN(CCO)CC2)c1", "note": "(stereo not given)", "inhibition": "3.01% (inactive)"}
{"smiles": "CCOc1ccccc1Nc1nnc(SCc2ccc(C(=O)OC)o2)s1", "inhibition": "-9.05% (inactive)"}
{"smiles": "COc1ccc2c(c1)CCc1c(C(=O)N3CCc4ccccc4C3)noc1-2", "inhibition": "40.4% (active)"}
{"smiles": "CC(=O)c1ccc(Cc2ncc(C(F)(F)F)cc2Cl)s1", "inhibition": "6.38% (inactive)"}
{"smiles": "CC(=O)Nc1ccccc1C(=O)C(=O)Nc1ccc(F)cc1", "inhibition": "-1% (inactive)"}
{"smiles": "COc1cc(OC)c(/C=N/NC(=O)c2ccc([N+](=O)[O-])cc2)cc1Br", "inhibition": "-4.41% (inactive)"}
{"smiles": "CCCc1ccc(-c2c(C)sc(NC(=O)c3ccnn3C)c2C#N)cc1", "inhibition": "-9.37% (inactive)"}
{"smiles": "COC(=O)C1C(=O)NCC1c1ccc(C)cc1", "note": "(stereo not given)", "inhibition": "-3.77% (inactive)"}
{"smiles": "CCC1(C)Cc2c(sc3nc(SC)nc(N)c23)CO1", "note": "(stereo not given)", "inhibition": "-2.83% (inactive)"}
{"smiles": "CCOc1ccc(OCC)c(NC(=O)CN(C)S(=O)(=O)c2cccc3nsnc23)c1", "inhibition": "1.42% (inactive)"}
{"smiles": "O=C(Nc1nnc(CCOCCOCCc2nnc(NC(=O)c3ccco3)s2)s1)c1ccco1", "inhibition": "-30.3% (inactive)"}
{"smiles": "CCOC(=O)c1cc2cc(C)ccc2[nH]1", "inhibition": "39.6% (active)"}
{"smiles": "CCCc1cc(=O)[nH]c(SCC(=O)c2cc(C)n(CCC)c2C)n1", "inhibition": "-4.22% (inactive)"}
{"smiles": "Cc1ccc(SCC(=O)c2sc(-c3ccccc3)nc2C)cc1", "inhibition": "-0.4% (inactive)"}
{"smiles": "Cc1nnc(NC(=O)Nc2ccc(Cl)c(Cl)c2)s1", "inhibition": "5.16% (inactive)"}
{"smiles": "CC1(C)Cc2c(sc3nc(SCC(=O)NCc4ccccc4)n(-c4ccccc4)c(=O)c23)CS1", "inhibition": "8.61% (inactive)"}
{"smiles": "O=C(NC1CCN(Cc2ccccc2)CC1)c1ccccc1F", "inhibition": "1.69% (inactive)"}
{"smiles": "COc1ccc(CC(=O)Nc2ccc(-c3nnc(-c4ccc(C)cc4)o3)cc2)cc1", "inhibition": "5.17% (inactive)"}
{"smiles": "COc1cc(/C=N/O)cc(Br)c1OS(=O)(=O)c1ccc(C)cc1", "inhibition": "2.99% (inactive)"}
{"smiles": "COc1ccc(-c2cc(C(F)(F)F)nc(NCc3cccnc3)n2)cc1", "inhibition": "10.4% (inactive)"}
{"smiles": "CC1(C)CCCC2=C1CC1C(=O)N(c3ccccc3)C(=O)C1C2", "note": "(stereo not given)", "inhibition": "-1.13% (inactive)"}
{"smiles": "COc1cccc(-c2cc3nc4c(c(N5CCC6(CC5)OCCO6)n3n2)CCCC4)c1", "inhibition": "45.5% (active)"}
{"smiles": "Cc1ccc(SC(=O)COc2ccc(C)c(C)c2)cc1", "inhibition": "35.3% (active)"}
{"smiles": "CCCCCCC(=O)Nc1nc(C)c(-c2csc(Nc3cc(Cl)ccc3OC)n2)s1", "inhibition": "-2.77% (inactive)"}
{"smiles": "CC(C)Cc1oc(C(=O)O)cc1CN", "inhibition": "-3.35% (inactive)"}
{"smiles": "Fc1ccc(N2N=C(c3cccs3)CC2c2ccco2)c(F)c1", "note": "(stereo not given)", "inhibition": "8.56% (inactive)"}
{"smiles": "c1ccc(-c2[nH]ncc2-c2nc3ccccc3[nH]2)cc1", "inhibition": "11% (inactive)"}
{"smiles": "Cc1cccc(C(=O)N2CCCN(C(=O)c3cccc(C)c3)CC2)c1", "inhibition": "17.7% (inactive)"}
{"smiles": "CC(C)NC(=O)C(=O)NCCN1CCN(S(=O)(=O)c2ccc(Cl)cc2)CC1", "inhibition": "1.12% (inactive)"}
{"smiles": "Cc1ccc(C(=O)c2c(NC(=O)c3ccccc3)sc(C)c2C)cc1", "inhibition": "0% (inactive)"}
{"smiles": "Cc1cc2cc3c(cc2nc1SCC(=O)Nc1c(C)cccc1C)CCC3", "inhibition": "-0.36% (inactive)"}
{"smiles": "CCCCNC(=S)NNC(=O)c1cc(C)on1", "inhibition": "0.65% (inactive)"}
{"smiles": "Cn1cc(S(=O)(=O)N2CCC(Cc3ccccc3)CC2)c(=O)n(C)c1=O", "inhibition": "7.01% (inactive)"}
{"smiles": "Cc1nc(Cl)c2oc3ccccc3c2n1", "inhibition": "12.3% (inactive)"}
{"smiles": "Cc1c(C=O)c2ccccn2c1C(=O)c1ccncc1", "inhibition": "-6.66% (inactive)"}
